Assay results reported in PubChem BioAssay AID1159580 (chemical genetic matrix, 2015).
About 2,000 (36%) of roughly 5,500 compounds were called active. Not shown: some 18% with an inconclusive outcome. Cut-off read from the data, not from the text of the source: active = normalized growth mostly below about 0.91 (no sharp cut-off); inconclusive = no clear call, values can overlap the other calls; inactive = mostly above about 0.92. The list shows a part of the results.

Experiment: chemical genetic growth profiling, strain panel (AID 1159580);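 note: tested at 20 µM; growth read once vehicle control cultures reached saturation at 30 °C; 1 = growth at the plate median or of vehicle wells; lower values mean less growth of the strain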
Conditions: S. cerevisiae deletion strains, growth OD

Measured: normalized growth

O=C(OC1Cc2c(O)cc(O)cc2OC1c1cc(O)c(O)c(O)c1-c1c(C2Oc3cc(O)cc(O)c3CC2OC(=O)c2cc(O)c(O)c(O)c2)cc(O)c(O)c1O)c1cc(O)c(O)c(O)c1 (centres undefined)
inactive: locus YAL026C, strain drs2, stronger effect = lower value 0.982 | locus YAL030W, strain snc1, stronger effect = lower value 0.998 | locus YBL061C, strain skt5, stronger effect = lower value 0.982 | locus YBR009C, strain hhf1, stronger effect = lower value 0.995 | locus YBR021W, strain FUR4, stronger effect = lower value 0.988 | locus YBR023C, strain chs3, stronger effect = lower value 0.941 | locus YBR171W, strain sec66, stronger effect = lower value 1.01 | locus YBR229C, strain ROT2, stronger effect = lower value 1 | locus YBR231C, strain swc5, stronger effect = lower value 0.929 | locus YBR279W, strain paf1, stronger effect = lower value 0.989 | locus YCL011C, strain gbp2, stronger effect = lower value 1.01 | locus YCL016C, strain dcc1, stronger effect = lower value 1.01 | locus YCL029C, strain bik1, stronger effect = lower value 0.981 | locus YCL061C, strain MRC1, stronger effect = lower value 1.01 | locus YCL069W, strain vba3, stronger effect = lower value 1.02 | locus YCR088W, strain abp1, stronger effect = lower value 1.02 | locus YDL005C, strain med2, stronger effect = lower value 1.02 | locus YDL035C, strain GPR1, stronger effect = lower value 1.04 | locus YDL040C, strain nat1, stronger effect = lower value 1.03 | locus YDL074C, strain BRE1, stronger effect = lower value 0.969 | locus YDL101C, strain DUN1, stronger effect = lower value 1 | locus YDL185W, strain tfp1, stronger effect = lower value 0.988 | locus YDL192W, strain arf1, stronger effect = lower value 0.985 | locus YDR001C, strain nth1, stronger effect = lower value 1.02 | locus YDR101C, strain arx1, stronger effect = lower value 0.998 | locus YDR150W, strain NUM1, stronger effect = lower value 1 | locus YDR159W, strain sac3, stronger effect = lower value 1.11 | locus YDR162C, strain NBP2, stronger effect = lower value 1.02 | locus YDR195W, strain ref2 1.07 | locus YDR297W, strain sur2, stronger effect = lower value 0.992 | locus YDR318W, strain mcm21, stronger effect = lower value 0.995 | locus YDR334W, strain swr1, stronger effect = lower value 0.977 | locus YDR335W, strain msn5, stronger effect = lower value 1 | locus YDR388W, stronger effect = lower value 0.99 | locus YDR392W, strain spt3, stronger effect = lower value 1.02 | locus YDR502C, strain sam2, stronger effect = lower value 0.985 | locus YEL003W, strain gim4, stronger effect = lower value 0.989 | locus YEL037C, strain rad23, stronger effect = lower value 0.993 | locus YEL061C, strain CIN8 (second series), stronger effect = lower value 1.01 | locus YEL061C, strain CIN8, stronger effect = lower value 1.01 | locus YER016W, strain bim1, stronger effect = lower value 1.01 | locus YER110C, stronger effect = lower value 0.994 | locus YER111C, strain swi4, stronger effect = lower value 0.973 | locus YER155C, strain BEM2 (second series), stronger effect = lower value 0.994 | locus YER155C, strain BEM2, stronger effect = lower value 0.977 | locus YER167W, strain BCK2, stronger effect = lower value 1 | locus YFR010W, strain ubp6, stronger effect = lower value 0.934 | locus YGL078C, strain dbp3, stronger effect = lower value 0.987 | locus YGL086W, strain mad1, stronger effect = lower value 1 | locus YGL167C, strain pmr1, stronger effect = lower value 1 | locus YGL173C, strain kem1, stronger effect = lower value 0.981 | locus YGL227W, strain vid30, stronger effect = lower value 1.05 | locus YGL240W, strain doc1, stronger effect = lower value 1.04 | locus YGL248W, strain PDE1, stronger effect = lower value 1 | locus YGL253W, strain hxk2, stronger effect = lower value 0.994 | locus YGR078C, strain PAC10, stronger effect = lower value 0.983 | locus YGR135W, strain pre9, stronger effect = lower value 0.989 | locus YGR252W, strain gcn5, stronger effect = lower value 1.01 | locus YHR013C, strain ard1, stronger effect = lower value 0.852 | locus YHR030C, strain SLT2, stronger effect = lower value 0.998 | locus YHR079C, strain IRE1 (second series), stronger effect = lower value 0.987 | locus YHR094C, strain hxt1, stronger effect = lower value 0.989 | locus YHR129C, strain ARP1, stronger effect = lower value 0.983 | locus YHR142W, strain chs7, stronger effect = lower value 0.95 | locus YHR200W, strain rpn10, stronger effect = lower value 1 | locus YIL066C, strain RNR3, stronger effect = lower value 1.03 | locus YIL073C, strain SPO22, stronger effect = lower value 1.1 | locus YIL125W, strain kgd1, stronger effect = lower value 0.973 | locus YIR030C, strain dcg1, stronger effect = lower value 0.995 | locus YJL092W, strain hpr5, stronger effect = lower value 1.03 | locus YJL095W, strain BCK1 (second series), stronger effect = lower value 0.987 | locus YJL095W, strain BCK1, stronger effect = lower value 0.976 | locus YJL115W, strain asf1, stronger effect = lower value 1.02 | locus YJL129C, strain trk1, stronger effect = lower value 1.04 | locus YJL134W, strain LCB3, stronger effect = lower value 1.02 | locus YJL154C, strain vps35, stronger effect = lower value 1.01 | locus YJL164C, strain tpk1, stronger effect = lower value 0.937 | locus YJL166W, strain qcr8, stronger effect = lower value 0.989 | locus YJL168C, strain set2, stronger effect = lower value 0.981
active: locus YAL021C, strain ccr4, stronger effect = lower value 0.833 | locus YDR069C, strain doa4, stronger effect = lower value 0.797 | locus YDR137W, strain rgp1, stronger effect = lower value 0.833 | locus YER015W, strain faa2, stronger effect = lower value 0.926 | locus YHR027C, strain rpn1, stronger effect = lower value 0.849
